Out of some 67,000 compounds screened, about 300 (0.45%) showed an effect of 50% or more. This is one part of a sample in which strong results are shown more often than they occur.

Polyketide synthase Pks13 (Mycobacterium tuberculosis (strain ATCC 25618 / H37Rv)), sequence (I6X8D2 whole entry): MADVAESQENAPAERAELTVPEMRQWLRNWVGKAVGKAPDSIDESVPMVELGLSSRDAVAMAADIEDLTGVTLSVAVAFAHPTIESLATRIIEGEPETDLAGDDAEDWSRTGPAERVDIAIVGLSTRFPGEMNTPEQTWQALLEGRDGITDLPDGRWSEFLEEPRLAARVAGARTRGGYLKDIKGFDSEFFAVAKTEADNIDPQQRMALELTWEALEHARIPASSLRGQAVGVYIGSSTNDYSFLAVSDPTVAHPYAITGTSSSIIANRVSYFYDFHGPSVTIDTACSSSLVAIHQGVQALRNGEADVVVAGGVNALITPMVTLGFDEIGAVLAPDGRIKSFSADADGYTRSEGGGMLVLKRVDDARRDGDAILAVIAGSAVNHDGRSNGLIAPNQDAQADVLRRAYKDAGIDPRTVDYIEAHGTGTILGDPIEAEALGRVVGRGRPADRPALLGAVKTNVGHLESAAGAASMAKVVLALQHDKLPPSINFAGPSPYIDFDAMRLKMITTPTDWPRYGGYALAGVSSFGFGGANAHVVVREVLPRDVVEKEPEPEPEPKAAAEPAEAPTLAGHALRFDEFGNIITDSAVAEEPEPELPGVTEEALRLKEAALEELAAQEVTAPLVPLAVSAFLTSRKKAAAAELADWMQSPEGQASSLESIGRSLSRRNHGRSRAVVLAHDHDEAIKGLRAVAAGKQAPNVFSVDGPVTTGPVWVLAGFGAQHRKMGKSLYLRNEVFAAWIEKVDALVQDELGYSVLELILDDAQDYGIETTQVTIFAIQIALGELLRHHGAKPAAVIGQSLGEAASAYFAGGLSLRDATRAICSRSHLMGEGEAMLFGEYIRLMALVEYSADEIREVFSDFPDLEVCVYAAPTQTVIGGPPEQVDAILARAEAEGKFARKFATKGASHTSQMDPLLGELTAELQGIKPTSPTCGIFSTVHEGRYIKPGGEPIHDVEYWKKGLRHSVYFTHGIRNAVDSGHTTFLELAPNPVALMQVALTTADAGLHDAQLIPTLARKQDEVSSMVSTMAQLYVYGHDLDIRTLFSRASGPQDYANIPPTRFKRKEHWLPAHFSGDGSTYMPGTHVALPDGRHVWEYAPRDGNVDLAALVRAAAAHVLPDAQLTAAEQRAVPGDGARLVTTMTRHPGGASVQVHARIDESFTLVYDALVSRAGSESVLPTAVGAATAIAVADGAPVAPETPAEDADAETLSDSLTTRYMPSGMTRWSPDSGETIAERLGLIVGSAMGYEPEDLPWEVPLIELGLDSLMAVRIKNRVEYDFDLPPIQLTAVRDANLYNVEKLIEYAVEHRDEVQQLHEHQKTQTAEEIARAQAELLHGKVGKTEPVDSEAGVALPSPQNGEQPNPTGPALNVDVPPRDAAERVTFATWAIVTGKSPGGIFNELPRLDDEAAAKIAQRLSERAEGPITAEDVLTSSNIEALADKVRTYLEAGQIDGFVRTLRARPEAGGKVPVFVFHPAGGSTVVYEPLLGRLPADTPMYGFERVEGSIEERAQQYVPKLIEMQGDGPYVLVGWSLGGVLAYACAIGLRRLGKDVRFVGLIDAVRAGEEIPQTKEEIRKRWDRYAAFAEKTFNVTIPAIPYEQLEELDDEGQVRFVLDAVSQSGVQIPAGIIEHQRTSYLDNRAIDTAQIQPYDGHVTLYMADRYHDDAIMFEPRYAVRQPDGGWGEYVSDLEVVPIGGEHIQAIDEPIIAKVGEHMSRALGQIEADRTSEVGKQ

The assay concerns the target Polyketide synthase Pks13 (Mycobacterium tuberculosis (strain ATCC 25618 / H37Rv)) (UniProt I6X8D2). Put plainly: Mycobacterium tuberculosis Polyketide synthase 13 Thioesterase (PKS13). It is filed as functional. Also noted: scale not given: in the data most compounds retested in dose-response had high values. The conditions noted are these: 30 µM.
Turning to `Cc1nnc([C@H]2CC[C@@H]3[C@@H](CCN3Cc3c(C)noc3C)O2)o1`, the Percent Effect amounted to -7.83%.
The result for `CCN1C(=O)C[C@@H]2[C@@H]1CCN2S(=O)(=O)Cc1ccc(C)cc1` reads 16.4%; that for `O=C1[C@@H]2CCN(CC3CCOCC3)C[C@@H]2OCCN1c1ccccc1`, -30.7%.
With `Cn1c(Cn2ncc(N3CCCC3)cc2=O)nc2ccccc21` the figure was -18.2%; with `O=C([C@H]1C[C@H]2OCC[C@H]2N(C(=O)c2ccccn2)C1)N1CCCCO1`, -25.9%.
The result for `CC(O)CN1CCC(CNCc2c[nH]nc2C(C)(C)C)CC1` (configuration not stated) reads 110%; that for `COc1cc(N2C[C@H]3CCC[C@@H](CN(C)C4CC4)[C@H]3C2)ncn1`, -5.89%.
Turning to `c1cc(CN2C[C@H](OCC3CCOCC3)[C@H]3COC[C@H]32)cs1`, the Percent Effect came to 1.55%.
With `COc1ccc2c(C(=O)N(C)C)cc(-c3cnc(N)nc3)nc2c1` the figure was 75.3%; with `O=C(C1CCC1)N1CCO[C@H]2[C@H](OCCCn3cccn3)CC[C@@H]21`, -40.4%.
The result for `Cc1noc(C)c1CN1C[C@@H]2COC[C@@H](C(=O)N3CCCCO3)[C@@H]2C1` reads 6.29%; that for `O=C(c1cnccn1)N1C[C@@H]2CC[C@H](C1)N(S(=O)(=O)c1cccnc1)C2`, 56.1%; that for `COc1ccccc1C(=O)Nc1ccc([C@@H](O)[C@H]2COCC(=O)N2)cc1`, 3.39%.
`O=C(c1ccco1)N1CCO[C@@H]2CN(c3ccccc3)CC[C@@H]2C1`: the Percent Effect is -28.4%.
The result for `Cc1cn2c(=O)c(-c3ccnc(N4CCC[C@@H]4CO)n3)cnc2s1` reads 72.5%; that for `c1cnc(NC[C@H]2OC[C@@H]3CCN(Cc4cccnc4)C[C@@H]32)nc1`, -692%.
The result for `O=C(c1ccccc1F)N1CC[C@@H]2CN(c3ncccn3)CCO[C@@H]2C1` reads 12%; that for `Cc1cccc(-c2ccc(C(=O)NCCN(C)C3CC3)c(=O)[nH]2)c1`, -29.9%; that for `Cc1noc(C)c1CN1C(=O)[C@H]2CC[C@@H]1CN(Cc1cccnc1N)C2`, -20%.
With `CC(C)Nc1nc2c(cc1C(=O)NCC1CC1)CCN(CC1CC1)CC2` the figure was 69.4%.
As to `CNC(=O)c1cc2c(nc1NCC(C)C)CCN(c1ccncn1)CC2`, the Percent Effect is 94.4%.
The result for `O=C(c1ncccn1)N1C[C@@H]2COC[C@]2(COCc2cccnc2)C1` reads -13.2%.
With `Cc1nnsc1CN1C[C@H]2CC[C@@H]1CN(Cc1ccccn1)C2` the figure was 2.49%; with `Cn1cnc2c1C(COCC1CCOCC1)CN(C1CCOCC1)C2` (configuration not stated), -38%.
With `CC1(C(=O)NCc2cccnc2Oc2ccc(F)cc2F)CCCNC1` (configuration not stated) the figure was -16.5%.
As to `c1coc(CN2C[C@@H]3OCCN(CCN4CCCC4)[C@@H]3C2)c1`, the Percent Effect is -17.4%.
With `CCOC(=O)[C@]12CCCN(Cc3cccs3)C[C@H]1CN(C(C)C)C2` the figure was -0.678%; with `Cc1cc(C(=O)NCCN2CCC(C)CC2)nn1C(C)(C)C`, -8.5%.
Consider `COC(=O)c1sc2cccc(F)c2c1CNC(=O)C1CC1`, for which the Percent Effect is 1.9%.
On to `Cc1c[nH]c(C(=O)N2C[C@H]3CC[C@@H]2CN(Cc2cscn2)C3)n1`, for which the Percent Effect is -15.7%.
The result for `O=S(=O)(NC[C@H]1C[C@@H]2CCN1C[C@@H]2CN1CCCC1)c1ccc(Cl)cc1` reads 2.53%; that for `CCC(CC)C(=O)n1ccn(S(=O)(=O)c2ccc(C)cc2)c1=O`, 69.1%.
